PubChem BioAssay (NCATS)
Several values for one entry are separate records, joined by “and”; a condition that tells them apart may be missing. Equal entries are not always repeated. Results filed as inconclusive are left out. A call without a number means that no potency is given here. A number with no mark means an inactive call. Activity calls are given as the source filed them. Calls follow the shape of the dose curve; as a rule, active = well fitted inhibition curve with a large enough effect; inconclusive = small, poorly fitted or top-dose-only effect; inactive = flat fitted curve, though single readings scatter.

Experiments:
[1] = system: P93_24; assay: qHTS profiling for inhibitors of Plasmodium falciparum proliferation (AID 504749); settings: P. falciparum in erythrocytes, SYBR Green DNA, 72 h; series mostly up to 28.7 µM
How it was run: (§1)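 Infected RBCs, 0.3% parasitemia/2.5% Hct final; cpd 72 h, 37 C, 5% CO2; lysis buffer with saponin/triton/SYBR Green I, o/n RT dark; FI 485/535; norm. to artemisinin (0.29 uM) and DMSO.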

[2] = system: P94_40; assay: as above; settings: P. falciparum in erythrocytes, SYBR Green DNA, 72 h; series mostly up to 28.7 µM
How it was run: as §1

[3] = system: PAD; assay: as above; settings: P. falciparum in erythrocytes, SYBR Green DNA, 72 h; series mostly up to 28.7 µM
How it was run: as §1

[4] = system: PC15; assay: as above; settings: P. falciparum in erythrocytes, SYBR Green DNA, 72 h; series mostly up to 28.7 µM
How it was run: as §1

[5] = system: PC26; assay: as above; settings: P. falciparum in erythrocytes, SYBR Green DNA, 72 h; series mostly up to 28.7 µM
How it was run: as §1

[6] = system: PC49; assay: as above; settings: P. falciparum in erythrocytes, SYBR Green DNA, 72 h; series mostly up to 28.7 µM
How it was run: as §1

[7] = system: SC27B; assay: as above; settings: P. falciparum in erythrocytes, SYBR Green DNA, 72 h; series mostly up to 28.7 µM
How it was run: as §1

[8] = system: TAB109; assay: as above; settings: P. falciparum in erythrocytes, SYBR Green DNA, 72 h; series mostly up to 28.7 µM
How it was run: as §1

[9] = system: TAB113; assay: as above; settings: P. falciparum in erythrocytes, SYBR Green DNA, 72 h; series mostly up to 28.7 µM
How it was run: as §1

[10] = system: TAB165; assay: as above; settings: P. falciparum in erythrocytes, SYBR Green DNA, 72 h; series mostly up to 28.7 µM
How it was run: as §1

[11] = system: W2; assay: as above; settings: P. falciparum in erythrocytes, SYBR Green DNA, 72 h; series mostly up to 28.7 µM
How it was run: as §1

[12] = system: CRL-7250; assay: Cytotoxic Profiling of Annotated Libraries Using Quantitative High-Throughput Screening (AID 1296008); settings: Five cell lines viability, CellTiter-Glo ATP luminescence, 48-72 h; max response: stronger effect = lower value; also: potency is read from the fitted curve at half-maximal effect
How it was run: (§2)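 Cytotoxicity was measured as CellTiter-Glo ATP luminescence, read after 10 min at room temperature. Compound treatment of the cells lasted 48 or 72 hr at 37 degrees Celsius in a qHTS format.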

[13] = system: HEK293; assay: as above; settings: Five cell lines viability, CellTiter-Glo ATP luminescence, 48-72 h; max response: stronger effect = lower value
How it was run: as §2

[14] = system: HaCat; assay: as above; settings: Five cell lines viability, CellTiter-Glo ATP luminescence, 48-72 h; max response: stronger effect = lower value
How it was run: as §2

[15] = system: KB-3-1; assay: as above; settings: Five cell lines viability, CellTiter-Glo ATP luminescence, 48-72 h; max response: stronger effect = lower value
How it was run: as §2

[16] = system: NIH3T3; assay: as above; settings: Five cell lines viability, CellTiter-Glo ATP luminescence, 48-72 h; max response: stronger effect = lower value
How it was run: as §2

[17] = system: HACAT; assay: qHTS assay to identify novel small-molecules to repurpose for Merkel cell carcinoma treatment (AID 1296009); settings: MCC and control cell lines, CellTiter-Glo viability, 72 h; at 44.8 µM (top of the series) unless noted
How it was run: (§3)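 72 hr, 37 degree celsius; NPC 8-pt / MIPE 11-pt dose response; compound pinned in DMSO; CellTiter-Glo, 10 min RT, luminescence; normalized to no-cell and DMSO controls.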

[18] = system: HEK293T; assay: as above; settings: MCC and control cell lines, CellTiter-Glo viability, 72 h; at 44.8 µM (top of the series) unless noted
How it was run: as §3

[19] = system: MCC-13; assay: as above; settings: MCC and control cell lines, CellTiter-Glo viability, 72 h; series mostly up to 46 µM
How it was run: as §3

[20] = system: MCC-26; assay: as above; settings: MCC and control cell lines, CellTiter-Glo viability, 72 h; series mostly up to 46 µM
How it was run: as §3
Also: nearly all actives have a fitted effect of over 60% in size.

For CN1CCN(c2cc3c(nn2)Oc2ccccc2N3C)CC1, the Potency [1] was “inactive”, the Potency [2] was “inactive” and the Potency [3] was “inactive”. For the same compound, the Potency [4] was “inactive”, the Potency [5] was “inactive” and the Potency [6] was “inactive”. For the same compound, the Potency [7] was “inactive”, the Potency [8] was “inactive” and the Potency [9] was “inactive”. For the same compound, the Potency [10] was “inactive”, the Potency [11] was “inactive” and the max response [12] was -2.91%. The outcome [13] was “inactive”, the outcome [14] was “inactive” and the max response [15] was -19.4%. For the same compound, the max response [16] was -0.755%, the outcome [17] was “inactive [at 17.4 µM]” and the outcome [18] was “inactive [at 17.4 µM]”. The Potency [19] was “inactive” and the Potency [20] was “inactive”.
For CC(C(=O)O)c1ccc2c(c1)[nH]c1ccc(Cl)cc12 (stereo not drawn), the Potency [1] was “inactive”, the Potency [2] was “inactive” and the Potency [3] was “inactive”. For the same compound, the Potency [4] was “inactive”, the Potency [5] was “inactive” and the Potency [6] was “inactive”. The Potency [7] was “inactive”, the Potency [8] was “inactive” and the Potency [9] was “inactive”. The Potency [10] was “inactive”, the Potency [11] was “inactive” and the max response [12] was 2.04%. For the same compound, the outcome [12] was “inactive”, the max response [13] was -1.79% and the outcome [13] was “inactive”. For the same compound, the max response [14] was 1.94%, the outcome [14] was “inactive” and the max response [15] was 2.49% and 1.67%. For the same compound, the max response [16] was 1.25% and 0.838%, the outcome [17] was “inactive” and the outcome [18] was “inactive”. The Potency [19] was “inactive” and the Potency [20] was “inactive”.
In the case of CC(C)OC(=O)c1cc(C(=O)OC(C)C)cc([N+](=O)[O-])c1, the outcome [12] is reported as “inactive”, the max response [13] is reported as 4.1% and the outcome [14] is reported as “inactive”. The max response [15] was 2.68%, the max response [16] was -2.82% and the outcome [17] was “inactive [at 92 µM]”. For the same compound, the Potency [19] was “inactive”.
In the case of NCCO, the max response [12] is reported as -2.34%, the max response [13] is reported as 4.02% and the outcome [14] is reported as “inactive”. For the same compound, the max response [15] was -25.6%, the max response [16] was -0.614% and the outcome [17] was “inactive [at 92 µM]”. For the same compound, the Potency [19] was “inactive”.
Nc1c(CC(=O)O)cccc1C(=O)c1ccc(Br)cc1 was tested, and the Potency [1] was “inactive”, the Potency [2] was “inactive” and the Potency [3] was “inactive”. The Potency [4] was “inactive”, the Potency [5] was “inactive” and the Potency [6] was “inactive”. For the same compound, the Potency [7] was “inactive”, the Potency [8] was “inactive” and the Potency [9] was “inactive”. The Potency [10] was “inactive”, the Potency [11] was “inactive” and the max response [12] was 4.53%. For the same compound, the max response [13] was 2.21%, the outcome [14] was “inactive” and the max response [15] was 0.539%. The max response [16] was 2.91%, the outcome [17] was “inactive” and the Potency [19] was “inactive”.
In the case of O=C(Nc1ccc2c(c1)CCN(Cc1ncn[nH]1)C2)c1ccccc1-c1ccc(C(F)(F)F)cc1, the max response [12] is reported as -23.1%, the Potency [13] is reported as 23.1 µM (active) and the max response [14] is reported as 0.241%. It also gave a max response [15] of 1.94%.
COC(=O)[C@H]1[C@H]2C[C@@H]3c4[nH]c5cc(OC)ccc5c4CCN3C[C@H]2C[C@@H](OC(=O)/C=C/c2cc(OC)c(OC)c(OC)c2)[C@@H]1OC was tested, and the max response [12] was -14.2%, the max response [13] was -6.09% and the outcome [14] was “inactive”. The max response [15] was -8.17%, the outcome [15] was “inactive” and the outcome [16] was “inactive”. For the same compound, the outcome [17] was “inactive [at 17.4 µM]”.
With CCCCCCCCCCCC(=O)[O][Sn]([CH2]CCC)([CH2]CCC)[O]C(=O)CCCCCCCCCCC the Potency [1] was “inactive”, the Potency [2] was “inactive” and the Potency [3] was “inactive”. The Potency [4] was “inactive”, the Potency [6] was “inactive” and the Potency [7] was “inactive”. For the same compound, the Potency [8] was “inactive”, the Potency [9] was “inactive” and the Potency [10] was “inactive”. The Potency [11] was “inactive”, the max response [12] was -26.6% and the max response [13] was -9.3%. For the same compound, the outcome [14] was “inactive”, the max response [15] was -5.63% and the max response [16] was 4.84%. For the same compound, the outcome [17] was “inactive”, the Potency [19] was “inactive” and the Potency [20] was “inactive”.
In the case of CC(=O)SCC(CC(=O)c1ccc(C)cc1)C(=O)O (stereo not drawn), the max response [12] is reported as 2.17%, the outcome [13] is reported as “inactive” and the max response [14] is reported as -9.14%. The outcome [15] was “inactive”, the max response [16] was -1.54% and the outcome [18] was “inactive”. For the same compound, the Potency [19] was “inactive” and the Potency [20] was “inactive”.
Nc1ccc(C(=O)O)c(O)c1 was tested, and the Potency [1] was “inactive”, the Potency [2] was “inactive” and the Potency [3] was “inactive”. The Potency [4] was “inactive”, the Potency [5] was “inactive” and the Potency [6] was “inactive”. For the same compound, the Potency [7] was “inactive”, the Potency [8] was “inactive” and the Potency [9] was “inactive”. The Potency [10] was “inactive”, the Potency [11] was “inactive” and the max response [12] was -0.825%. For the same compound, the max response [13] was 3.06%, the outcome [14] was “inactive” and the max response [15] was -11.5%. For the same compound, the outcome [16] was “inactive”, the outcome [17] was “inactive” and the Potency [19] was “inactive”. The Potency [20] was “inactive”.
Nc1ccc(O)c(C(=O)O)c1 was tested, and the Potency [2] was “inactive”, the Potency [3] was “inactive” and the Potency [4] was “inactive”. The Potency [5] was “inactive”, the Potency [6] was “inactive” and the Potency [7] was “inactive”. The Potency [8] was “inactive”, the Potency [9] was “inactive” and the Potency [10] was “inactive”. For the same compound, the Potency [11] was “inactive”, the outcome [12] was “inactive” and the max response [13] was -8.37%. The outcome [14] was “inactive”, the max response [15] was 2.58% and the outcome [16] was “inactive”. For the same compound, the outcome [17] was “inactive” and the Potency [19] was “inactive”.
In the case of O=C(Nc1ccc2[nH]ncc2c1)C1CCC1, the outcome [12] is reported as “inactive”, the max response [13] is reported as 0.86% and the max response [14] is reported as -2.65%. The max response [15] was -1.12% and the max response [16] was 4.63%.
